# Results filed as inconclusive are left out. A number with no mark means an inactive call. Calls follow the shape of the dose curve; as a rule, active = well fitted inhibition curve with a large enough effect; inconclusive = small, poorly fitted or top-dose-only effect; inactive = no such curve, though single readings can be large or run the other way.
# Molecular target: Rap guanine nucleotide exchange factor 3 (Homo sapiens) (UniProt O95398)
# Assay: Counterscreen qHTS for antagonist of cAMP-regulated guanine nucleotide exchange factor 3 (EPAC1) (AID 1645888);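 also: fluorescence loss as bound BODIPY-GDP is released from Rap1B; % of control where 0% means no effect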
# Details: Rap1B-BODIPY-GDP nucleotide exchange, fluorescence; series mostly up to 154 µM; activity change, negative = inhibition: at the top concentration
# In short: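 Rap1B–BODIPY-GDP (250 nM) with 50 uM GDP; compounds pin-transferred to 9.74 nM–152 uM final (activator) or from 7.32 nM upwards (inhibitor). Fluorescence Ex/Em 480/540 nm read at 5 and 30 min, then after adding cAMP or buffer, at room temperature.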
# Chain of Rap guanine nucleotide exchange factor 3 (Homo sapiens) (O95398 whole entry, looked up): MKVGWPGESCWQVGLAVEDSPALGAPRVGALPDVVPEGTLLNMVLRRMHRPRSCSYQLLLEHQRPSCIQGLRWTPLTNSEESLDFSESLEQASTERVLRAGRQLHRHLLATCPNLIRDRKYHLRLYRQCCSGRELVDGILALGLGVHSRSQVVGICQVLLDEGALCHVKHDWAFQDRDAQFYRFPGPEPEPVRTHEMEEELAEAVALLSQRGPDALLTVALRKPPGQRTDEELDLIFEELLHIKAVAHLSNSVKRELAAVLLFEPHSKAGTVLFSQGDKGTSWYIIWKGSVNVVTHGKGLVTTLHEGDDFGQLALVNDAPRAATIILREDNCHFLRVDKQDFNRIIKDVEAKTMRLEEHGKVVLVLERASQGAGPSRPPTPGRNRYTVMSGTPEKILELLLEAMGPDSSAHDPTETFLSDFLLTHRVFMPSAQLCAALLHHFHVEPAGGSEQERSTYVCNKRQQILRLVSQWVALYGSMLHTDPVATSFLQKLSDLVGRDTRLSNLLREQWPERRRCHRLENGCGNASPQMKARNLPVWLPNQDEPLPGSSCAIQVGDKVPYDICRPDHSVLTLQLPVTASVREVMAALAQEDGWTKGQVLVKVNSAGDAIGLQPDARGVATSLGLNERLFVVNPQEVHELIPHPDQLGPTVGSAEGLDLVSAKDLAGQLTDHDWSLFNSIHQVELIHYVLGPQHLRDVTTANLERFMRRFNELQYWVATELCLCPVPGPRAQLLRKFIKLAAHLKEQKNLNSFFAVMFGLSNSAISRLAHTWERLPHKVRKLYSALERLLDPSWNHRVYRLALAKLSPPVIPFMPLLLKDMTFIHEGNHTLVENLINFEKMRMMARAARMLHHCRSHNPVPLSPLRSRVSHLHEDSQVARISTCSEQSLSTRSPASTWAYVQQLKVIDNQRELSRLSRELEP
row,SMILES,"activity change, negative = inhibition"
1,CCOP(=O)(OCC)C(Cc1ccccc1)N=C(c1ccccc1)c1ccccc1 (stereo not given),3.36% [at 30.8 µM]
2,Cc1cc(Br)cc(Cl)c1OC(=O)c1ccncc1,-7.27%
3,O=C(CCC1N=C2c3ccccc3N=C(SCc3ccc(Cl)cc3)N2C1=O)NCc1cccs1 (stereo not given),17.1%
4,COc1ccc(N=C2SC(C(=O)Nc3ccc(C(=O)O)cc3)CC(=O)N2Cc2cccs2)cc1 (stereo not given),-2.18% [at 30.8 µM]
5,C=CCc1cccc(CNc2c(C)cc(C)cc2C)c1O,12.8%
6,CCOc1cc(-c2c(C#N)c(N)nc3c2CCCC3C)ccc1O (stereo not given),-3.68%
7,COc1ccc(OC)c(N2C(=O)[C@@H]3C(c4ccccc4Cl)=NO[C@@H]3C2=O)c1,3.5%
8,Cc1nn(CCc2nn[nH]n2)c2nc(-c3ccc(Br)cc3)cc(C(F)(F)F)c12,-3.83%
9,O=C(C=Cc1ccccc1)c1c[nH]c2ccccc2c1=O,-25.8% [at 30.8 µM]
10,CCOc1ccc(/C=C/C(=O)c2c(O)c3ccccc3oc2=O)cc1,6.6%
11,COc1cc(O)c(C=NN2C(=O)CSC2=S)c(OC)c1,21.6%
12,Cc1ccc(CN(C(=O)COc2cccc([N+](=O)[O-])c2)c2ccccn2)cc1,38.5%
13,N#C/C(=C/c1cccn1-c1cccc(C(=O)O)c1)c1ccc(F)cc1,-6.54% [at 30.8 µM]
14,CCN=C1S/C(=C\c2ccc(-c3cccc(C(=O)O)c3)o2)C(=O)N1CC,10.5%
15,O=C(Nc1cc(C(F)(F)F)ccc1Cl)c1nc2ccccc2nc1N1CCCCC1,20.2%
16,CC1(Cc2cc(Cl)ccc2C(F)(F)F)C(=O)Nc2cc(F)ccc21 (stereo not given),-15.8% [at 30.8 µM]
17,COC1=CC(=O)C(C2CC(=O)c3c(O)cc(O)cc3O2)=CC1=O (stereo not given),-16% [at 30.8 µM]
18,O=C(O)C/C(=C\c1cc(Cl)c2c(c1)OCO2)c1nc2ccccc2s1,-1% [at 30.8 µM]
19,O=C1C=CC(c2ccccc2)(c2ccccc2)CC1,-3.3% [at 30.8 µM]
20,COc1ccccc1C(=O)Nc1nnc(SCc2cc(=O)c3ccccc3[nH]2)s1,17.6%

row,SMILES,"activity change, negative = inhibition"
1,CC(C)(C)NC(=O)NC(=O)CN1CCN(S(=O)(=O)c2ccc3c(c2)CCCC3)CC1,-44% [at 30.8 µM]
2,CC(C)CCNc1nc(-c2ccco2)c2c(c1C#N)CCCC2,-13.9%
3,CC1=Nc2ccccc2N=C(NC(=O)/C=C/C(=O)O)C1c1ccccc1 (stereo not given),7.28%
4,CCOC(=O)N(C)c1c(CC)nc2c(OCc3ccc(C(F)(F)F)cc3)cccn12,-29.6%
5,CC(=Cc1ccccc1)C=C1SC(=S)N(CCCC(=O)Nc2ccc(C(=O)O)cc2)C1=O,14.6%
6,O=C(Cn1ncc(Cl)c(Cl)c1=O)NC(=O)NC1CCCCC1,-1.53% [at 30.8 µM]
7,CC(=O)c1sc2nc(-c3ccco3)ccc2c1N,9%
8,COc1ccc(C(CCN(Cc2ccc(OC)c(OC)c2)C(C)=O)C(C)C)cc1 (stereo not given),0.898%
9,CCOP(=O)(OCC)C(Cc1ccc(OC)c(OC)c1)N=C(c1ccccc1)c1ccccc1 (stereo not given),-11.3% [at 30.8 µM]
10,Cc1onc(-c2c(F)cccc2Cl)c1C(=O)OCc1cnc(Cl)s1,8.14%
11,Cc1ccc(C)n1-c1ccc(C(=O)/C=C/N(C)C)cc1,-17.3% [at 30.8 µM]
12,O=C(COC(=O)c1ccc2c(c1)C(=O)N(Cc1ccncc1)C2=O)Nc1ccccc1[N+](=O)[O-],-13.3%
13,CCN(C(=O)c1noc2c1COc1ccc(C)cc1-2)c1cccc(C)c1,14.2%
14,CCOC(=O)N1CCC(Nc2nc3ccccc3n3cnnc23)CC1,-12.2% [at 30.8 µM]
15,C[C@@H]1COC(=O)[C@H](NC(=O)OCC2c3ccccc3-c3ccccc32)C/C=C\C[C@@H](CC(=O)N[C@H](CO)Cc2ccccc2)C(=O)N1,-6.46% [at 30.8 µM]
16,COc1ccccc1-n1c(C)c(C(=O)O)c2cc(OC)c3ccccc3c21,-6.35%
17,CCOC(=O)C(C)Sc1nc(-c2ccco2)cc(C(F)(F)F)c1C#N (stereo not given),-10.8% [at 30.8 µM]
18,Cc1ccc(C)c(CSC2=NC(C)(C)Nc3ccccc32)c1,29.6%
19,C[C@@H]1ON(C)[C@H]2C[C@H]3c4[nH]c5ccc(-c6ccc7c(c6)OCO7)cc5c4CCN3C(=O)[C@@H]12,-7.04% [at 30.8 µM]
20,O=C(c1ccc2c(c1)CCCC2)N1CCN(c2nc3ccc(F)cc3s2)CC1,16.9%
